# From PubChem
# A selection: hits, their analogues and other compounds. The true share with any hit is near 8%.
# KB-V1 MDR tox: kills drug-selected multidrug resistant KB-V1 cells; KB-V1 MDR cells viability, CellTiter-Glo, 72 h; Potency, µM (top dose mostly 46.1 µM), usual class: cytotoxic; 400,000 compounds, 3.4% hits; AID 1347076; note: % is set by controls: 0 for no effect and ±100 for the full control effect; nearly all actives have a fitted effect of over 60% in size
#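 Cytotoxicity toward P-gp-expressing KB-V1 cells was determined as loss of CellTiter-Glo luminescence after 72 h at 37 degrees C. Compounds were tested in quantitative HTS format across a concentration range, with curves fitted to normalized data.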
# HT1080 IDH1KD tx: HT-1080 IDH1 knockdown cell toxicity (counter line); Potency, µM (doses to about 46.1 µM), without a hit: at the highest dose activity, negative = toxicity, most hits filed as cytotoxic; HT-1080 IDH1 knockdown viability, ATP luminescence, 48 h; 360,000 compounds, 2% hits;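 note: 0% = DMSO wells and -100% = cell-free medium wells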
#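 In this qHTS, HT-1080 cells depleted of IDH1 are exposed for 48 h at 37 °C to compound titrations. Toxicity is scored from CellTiter-Glo luminescence, with DMSO as full viability and medium alone as none.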
# KB-3-1 tox: KB-3-1 parental cell cytotoxicity; Potency, µM (doses to about 46.1 µM), usual class: cytotoxic; KB-3-1 viability, CellTiter-Glo ATP luminescence, 72 h; 400,000 compounds, 1.4% hits; note: % is set by controls: 0 for no effect and ±100 for the full control effect; nearly all actives have a fitted effect of over 60% in size
#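 Cytotoxicity in the drug-sensitive parental line KB-3-1 was scored as loss of CellTiter-Glo luminescence following 72 h incubation with compound. Values come from curve fitting of normalized concentration-response data.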
# MCF10A rereplic: inducers of DNA re-replication in MCF 10A breast cells. 350,000 compounds, 2.9% hits. AID 624296. MCF 10A DNA re-replication, Hoechst nuclear intensity, 48 h. Potency, µM (doses to about 46.1 µM), inactives show at the top dose activity, positive = re-replication, hits mostly activators; note: % of control where 0% means no effect; nearly all actives have a fitted effect of over 50% in size
# HT1080NT lethal: kills 2HG-producing HT-1080-NT fibrosarcoma cells; 360,000 compounds, 1.6% hits; HT-1080-NT fibrosarcoma viability, CellTiter-Glo ATP luminescence, 48 h; Potency, µM (top dose mostly 46.1 µM), for the others: top-dose activity, negative = less viability, usual class: cytotoxic;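 note: NT is the 2HG producing partner of a matched IDH1 knockdown line; 0% = DMSO-treated cells and -100% = media-only wells without cells; nearly all actives have a fitted effect of over 55% in size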
#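 HT-1080-NT fibrosarcoma cells (2HG-overproducing), 750 cells/well in RPMI with 5% FBS, dosed after 2 h and incubated 48 h at 37C. CellTiter-Glo luminescence normalized to DMSO and no-cell wells; concentration-response curves fitted and classed.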
# SW480 rereplic: DNA re-replication induction in SW480 cells; SW480 DNA re-replication, Hoechst DNA content imaging, 48 h; Potency, µM (top dose mostly 46.1 µM), inactives show top-dose re-replication activation, actives largely listed as activators; 340,000 compounds, 1.8% hits; note: % of control where 0% means no effect; nearly all actives have a fitted effect of over 55% in size
#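 Readout is total intensity of Hoechst-stained nuclei, excited at 405 nm and collected at 500-530 nm. Compound treatment lasted 48 hr at 37 C in 5% CO2 before staining.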
# * hit, by the source's call; i = inactive; ? = inconclusive; . = no result given; [ ] = dose if it differs, or a comment. Calls come from the whole dose curve; as a rule, active = well fitted curve in the direction sought with a large enough effect; inconclusive = small, poorly fitted or top-dose-only effect, or another doubt; inactive = no such curve, though single readings can be large; an effect the other way counts as inactive or inconclusive. Potency is the fitted concentration of half-maximal effect.
SMILES,KB-V1 MDR tox,HT1080 IDH1KD tx,KB-3-1 tox,MCF10A rereplic,HT1080NT lethal,SW480 rereplic
O=C(NCCN1CCCC(O)C1)c1cc(COc2ccc(F)cc2Cl)on1 (centres undefined),i,-13%,i,15%,-12%,-13%
O=C(C(=O)N(Cc1ccccc1)Cc1ccccc1)c1c(-c2ccccc2)[nH]c2ccccc12,i,?,i,15%,?,18µM*
CCCNc1nc(C)cc(-c2cc(-c3ccccc3)on2)n1,i,15%,i,61%,9%,-34%
CCOC(=O)C1=C(C)Nc2ncnn2C1c1cc(Br)ccc1F (centres undefined),21µM*,?,?,?,-8%,-4%[9.22 µM]
COc1cccc(C2NC(=S)NC(C)=C2C(=O)c2ccccc2)c1OC (centres undefined),?,1.5µM*,1.8µM*,?,2.3µM*,5.8µM*
O=C(CSc1nnc(CNC(=O)c2c(F)cccc2F)o1)NCc1ccco1,i,0%,i,0%,2%,-3%
Cc1[nH]n2c(=O)cc(-c3ccc(Cl)cc3)nc2c1-c1ccccc1,i,.,?,.,.,.
CN(C)Cc1ccccc1Sc1cccc2ccccc12,?,-22%,i,13µM*,?,?
CCOC(=O)C1CCCN(Cc2cc(Br)c(OC)cc2OC)C1 (centres undefined),10µM*,-24%,i,1%,-2%,-1%
Cc1ccc[n+](C(C)C(=O)Nc2ccc(C)c(C)c2)c1 (centres undefined),i,-12%,i,0.23µM*,2%,-27%
COc1ccccc1N1CCN(/N=C/c2ccc(Cl)c([N+](=O)[O-])c2)CC1,i,-8%,i,12%,3%,-9%
COc1ccccc1Nc1nc(N)nc(CSc2nc(C)cc(C)n2)n1,13µM*,0%,?,4%,-1%,-3%
CN(CC1CCOCC1)C(=O)c1ccc2nc(Cc3cccc(Cl)c3)oc2c1,.,-8%,.,18µM*,0%,10%
CCCNC(=O)C1(C)CCN(C(=O)c2cc(C(C)(C)C)nn2C)C1 (centres undefined),?,19%,i,.,0%,.
Cc1ccc(C(=O)Nc2ccc3c(c2)OCCO3)o1,21µM*,?,i,0%,?,0%
N#CC1C=Cc2ccccc2N1C(=O)c1ccccc1 (centres undefined),i,?,i,14%,-22%,15%
COc1ccc(Cl)cc1-c1nc(N)nc(NC2CCCCC2)n1,18µM*,0%,i,0%,-1%,-4%
O=S(=O)(Nc1cccc2c1CCCC2)c1ccc(Cl)cc1,?,-9%,?,16µM*,0%,-77%
CC1CCN(C(=O)CSc2nc(N)c3c4c(sc3n2)CN(C)CC4)CC1,i,2%,i,-10%,2%,0%
N=C1/C(=C/c2cccn2Cc2ccc(F)cc2)C(=O)N=C2SC=CN12,i,1%,i,4.6µM*,-2%,6%
COc1ccc(/C=C(/NC(=O)c2ccccc2)c2nc3ccc(Cl)cc3[nH]2)cc1OC,12µM*,-15%,?,?,-11%,-1%
CCOc1ccc(CCNC(=O)c2nnc(Cc3cc(OC)c(OC)c(OC)c3)o2)cc1OCC,i,.,i,.,.,.
COc1ccc(OCC(=O)NNC(=S)NC(=O)c2ccc([N+](=O)[O-])cc2)cc1,?,-8%,i,?,-3%,0%
Cc1ccc(NC2C(=O)NC(=O)NC2=O)cc1,i,-7%,i,23%,-15%,11%
Cc1ccc(S(=O)(=O)n2nc(C)cc2C)cc1,i,-8%,i,?,?,-3%
SMILES,KB-V1 MDR tox,HT1080 IDH1KD tx,KB-3-1 tox,MCF10A rereplic,HT1080NT lethal,SW480 rereplic
CCN1C(=O)C(CC(=O)Nc2ccc(OC)cc2)N(CCc2ccccc2)C1=S (centres undefined),21µM*,?,?,7%,?,-5%
CC12CCC(C[N+](C)(C)C1)C2(C)C (centres undefined),i,1%,i,-6%,9%,1%
O=C1N=C2N(CCN3CCCCC3)c3ccccc3N2/C1=C\c1ccc([N+](=O)[O-])s1,i,5%,i,18µM*,5%,?
CN(C)CCCNC(=O)c1cc2c3ccccc3n(C)c2s1,i,-1%,i,2%,1%,-11%
Cc1nnc(NC(=O)c2sc3ccccc3c2Cl)s1,i,-12%,i,20%,-6%,-2%
O=C(Cc1ccccc1F)N1CCN(S(=O)(=O)c2ccc(Cl)cc2)CC1,i,-5%,i,16µM*,-10%[9.24 µM],?
Clc1ccc(-c2noc(CSc3nnc(-c4ccncc4)n3-c3ccccc3)n2)cc1,2.6µM*,?,i,?,?,?
N#Cc1c(OCC(=O)c2ccccc2)nc2c(c1-c1ccco1)CCc1ccccc1-2,8.2µM*,2%,i,?,-15%,11%
CC(C)(C)c1ccc(C(=O)CC(Sc2ccc(Cl)cc2)C(=O)O)cc1 (centres undefined),?,15µM*,?,23µM*,12µM*,?
C/C(Cn1nc([N+](=O)[O-])cc1C)=N\NC(=O)COc1ccc(Cl)cc1Cl,i,-3%,i,5%,8%,-6%
CCc1ccc(S(=O)(=O)Nc2ccc(-c3nc4cccnc4s3)cc2)s1,i,12%,i,?,1%,19%
NC(=O)c1cc(C(=O)Cc2ccc(Cl)cc2)c[nH]1,i,8%,i,1%,1%,-5%
N#Cc1ccc(OCC(=O)Nc2nc(-c3cccnc3)cs2)cc1,i,1%,?,-6%,-5%,-26%
Cc1ccc(C)c(-n2c(-c3ccc(Br)cc3)csc2=NC(=O)c2ccccc2F)c1,?,9%,12µM*,17%,20%,4%
C[C@@H]1CCCCO[C@H](CN(C)C(=O)c2ccccc2)[C@@H](C)CN([C@H](C)CO)C(=O)c2cc(NC(=O)c3ccncc3)ccc2O1,?,14%,i,.,20%,.
COc1cccc(C2C3=C(CC(C)(C)CC3=O)Nc3cc4c(cc32)OCO4)c1 (centres undefined),?,-4%,i,?,-4%,14%
CCOC(=O)[C@]12CCCC=C1N(Cc1cccc3ccccc13)C(=O)[C@H](CC(=O)NCc1ccc(OC)c(OC)c1)C2,6.5µM*,?,?,.,?,.
Cc1cccc(C)c1NC(=O)CCS(=O)(=O)c1cccc2nonc12,i,8%,i,11%,9%,-5%
Cc1ccsc1/C=N/NC(=O)c1ccncc1,i,9%,i,-7%,-14%,-9%
